This is part of a sample that, as a whole, favours compounds with a hit. Of some 83,000 tested, about 20% had one in any assay.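 For each line, cells grew in 96-well plates with the test compound present at a single concentration for 48 hours.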 Values without a mark were called inactive. Active and inactive are the calls of the source. Rule for the calls: active = growth percent below 10; inactive = the rest.

The subject of this test is HL-60(TB) leukemia. Put plainly: NCI-60 one-dose screen, 48 h (100 = growth as untreated, 0 = no growth, -100 = all killed). The conditions noted are these: 10 µM unless noted.
In the case of `O=C(N/N=C/c1ccccc1SSc1ccccc1/C=N/NC(=O)c1ccccc1)c1ccccc1`, the growth is 3.4% (active).

Take `COc1cc(CNC(=O)CCCC/C=C/C(C)C)ccc1OCc1cn(-c2ccc(C(F)(F)F)cc2)nn1`: the growth was 85.3%.

Regarding `Cn1cc(Nc2nccc(-c3ccc(N4CCCC4)c(C#N)c3)n2)cn1`, the growth was -17.8% (active).

Take `COc1ncc(-c2ccc3nc(N)n(-c4ccccc4C(F)(F)F)c(=O)c3c2)cc1S(=O)(=O)Nc1ccc(F)cc1F`: the growth was 19.9%.

On to `COc1cc2nc(SCc3cc(OC)c(OC)c(OC)c3)n(Cc3ccccc3)c(=O)c2cc1OC`, for which the growth was 11.9%.

For `CCCC1C(C(=O)OCC)=C(N)Oc2cc(O)ccc21` (stereo not given), the growth is 102%.

Regarding `Cn1ncc(Cl)c1-c1cc(C(=O)N[C@H](CN)Cc2cccc(F)c2)sc1Cl`, the growth was 12.2%.

As to `COc1cccc(C2CC(=O)Nc3cc4c(cc32)CCC4)c1OC` (stereo not given), the growth was 10.4%.

In the case of `C/C(=C\CCc1ccsc1)CC/C=C(\C)CCCN1CCC(CO)CC1`, the growth is -49.9% (active).

Consider `CCN(CC)CCOCC[C@H]1CC[C@H]2[C@@H]3[C@H](C)Cc4cc(OS(N)(=O)=O)ccc4[C@H]3CC[C@]12C`, for which the growth was -74.9% (active).

For `Cn1ccnc1C(=O)/C=C/c1ccc(CC(=O)Nc2ccc(F)cc2)cc1`, the growth was 18.8%.

In the case of `COc1cc(-c2n[nH]nc2-c2ccc3c(c2)OCCO3)cc(OC)c1OC`, the growth was -5.41% (active).

As for `COc1ccc(/C=N/Nc2nc3ccccc3s2)cc1`, the growth was 84.9%.

As for `CC(C)(C)c1ccc(NS(=O)(=O)c2ccc3nc(NC(=O)c4cnccn4)[nH]c3c2)cc1`, the growth was -21.9% (active).

Turning to `CC(=O)c1ccc(Nc2nc(C(C)=O)c(C)s2)cc1`, the growth is 88%.

In the case of `Cc1ccc(C(=O)N/N=C/c2ccc3c(c2)OCO3)cc1`, the growth was 90.4%.

Turning to `CC1CCN(CCCCCOc2ccc3oc4ccccc4c(=O)c3c2)CC1`, the growth is 44.6%.

Regarding `O=[N+]([O-])c1ccc(Oc2nc(Nc3ccc(O[C@H]4CO[C@H]5[C@@H]4OC[C@@H]5O)c(Cl)c3)ncc2F)c(Cl)c1`, the growth was 25.6%.

Consider `O=C(Nc1sc2c(c1C(=O)O)CCCC2)c1cccc(C(F)(F)F)c1`, for which the growth was 92.9%.

As to `O=C(CCCCCCN1CC(=O)N2[C@H](c3ccc(Br)cc3)c3[nH]c4ccccc4c3C[C@@H]2C1=O)NO`, the growth is 5.8% (active).

For the compound `COc1cc(C2CC(=O)Nc3c2c(C)nn3-c2nc3ccccc3[nH]2)cc(OC)c1OC` (stereo not given), the growth is 108%.

Take `COC(=O)CC[C@@H](C)[C@H]1CC[C@H]2C3CC[C@@H]4C[C@@H]5CC[C@]4(C)[C@@]3(O5)[C@H](Br)[C@@H](Br)[C@]12C` (stereo not given in full): the growth is 81.2%.

Turning to `O=C(/C=C/c1cn(-c2ccccc2)nc1-c1ccc(Cl)cc1)c1ccc(F)cc1`, the growth is 56.6%.

`Nc1nc(-c2ccc(Cl)cc2)nc2c1sc(=S)n2-c1ccccc1`: the growth is 103%.

On to `O=C1NC(=O)C(Cc2ccc(OCc3ccc(-c4cc(F)c(F)c(F)c4)cc3)cc2)S1` (stereo not given), for which the growth is 106%.

For `COc1cc(-c2ncn(/C=C\c3nnco3)n2)cc(C(F)(F)F)c1`, the growth was 11.2%.

For the compound `Oc1ccc2ccccc2c1N=Nc1ccccn1`, the growth is -32.4% (active).

`COc1cc(-c2cnc3nonc3n2)c(OC)c2c1OCO2`: the growth was 88.8%.

With `Nc1cc2c([nH]c[n+]2CC#CCCl)c(SCC#CCCl)n1`, the growth was -17.8% (active).

Take `Cc1cccc(C)c1N1C(c2ccccc2)=NNC12C=CC(=O)c1c(O)cccc12` (stereo not given): the growth is 61.2%.

Regarding `Cn1cc(-c2noc(C(=O)c3cn(C)c4ncc(Br)cc34)n2)c2ccccc21`, the growth is 103%.

For `COc1ccc(N=Cc2c(O)ccc3c2oc2cc(Cl)c(O)c(Cl)c23)cc1`, the growth was 86.6%.

As for `O=C1Nc2ccccc2/C1=C/c1cccs1`, the growth was 107%.

As for `Cc1nc(Nc2cn[nH]c2C(=O)Nc2ccc(CN3CCN(C)CC3)cc2)c2ccsc2n1`, the growth is 113%.

As to `Cc1ccc(NC2CC(=O)N(c3c(C)cc(C)cc3C)C2=O)c(C)c1` (stereo not given), the growth is 102%.

Take `C=C(C)[C@@H]1CC[C@]2(C)[C@H](CC=C3[C@@H]4CC(C)(C)CC[C@]4(C(=O)OC)CC[C@]32C)[C@@]1(C)CC/C(N)=N/O`: the growth is 2.39% (active).

`COc1ccc(-c2nn(-c3cccc(Cl)c3)cc2/C=C2\NC(=S)N(c3ccc(Cl)cc3)C2=O)cc1`: the growth was 24.9%.

Consider `COc1cc(OC)c(/C=C/C(=O)c2c(OC)cccc2OC)c(OC)c1`, for which the growth was 7.89% (active).

As for `CCN1CCN(c2cc(-c3cn[nH]c3-c3cc(C)cc(OC)c3)nc(-c3cccnc3)n2)CC1`, the growth was 64.9%.

Take `Nc1[nH]n2cc(-c3ccc(F)cc3)nc2c1N=Nc1ccc(S(N)(=O)=O)cc1`: the growth was 94.7%.

The values above are taken from PubChem BioAssay (NCI).
